The values below come from PMC4336329 (PLoS ONE, 2015).

Hit rate of the full screen: of about 310,000 compounds, about 2,200 (0.71%) showed an effect of 50% or more. The effect is printed as a negative number. Shown is part of a subset that was picked to be rich in strong results.

The target of the test is human ether-à-go-go-related gene (hERG) potassium channel (human, UniProt Q12809). Description: primary screen, population patch clamp on CHO cells stably expressing hERG; higher = less effect of the substance.
Sequence of human ether-à-go-go-related gene (hERG) potassium channel (Q12809 whole entry, looked up): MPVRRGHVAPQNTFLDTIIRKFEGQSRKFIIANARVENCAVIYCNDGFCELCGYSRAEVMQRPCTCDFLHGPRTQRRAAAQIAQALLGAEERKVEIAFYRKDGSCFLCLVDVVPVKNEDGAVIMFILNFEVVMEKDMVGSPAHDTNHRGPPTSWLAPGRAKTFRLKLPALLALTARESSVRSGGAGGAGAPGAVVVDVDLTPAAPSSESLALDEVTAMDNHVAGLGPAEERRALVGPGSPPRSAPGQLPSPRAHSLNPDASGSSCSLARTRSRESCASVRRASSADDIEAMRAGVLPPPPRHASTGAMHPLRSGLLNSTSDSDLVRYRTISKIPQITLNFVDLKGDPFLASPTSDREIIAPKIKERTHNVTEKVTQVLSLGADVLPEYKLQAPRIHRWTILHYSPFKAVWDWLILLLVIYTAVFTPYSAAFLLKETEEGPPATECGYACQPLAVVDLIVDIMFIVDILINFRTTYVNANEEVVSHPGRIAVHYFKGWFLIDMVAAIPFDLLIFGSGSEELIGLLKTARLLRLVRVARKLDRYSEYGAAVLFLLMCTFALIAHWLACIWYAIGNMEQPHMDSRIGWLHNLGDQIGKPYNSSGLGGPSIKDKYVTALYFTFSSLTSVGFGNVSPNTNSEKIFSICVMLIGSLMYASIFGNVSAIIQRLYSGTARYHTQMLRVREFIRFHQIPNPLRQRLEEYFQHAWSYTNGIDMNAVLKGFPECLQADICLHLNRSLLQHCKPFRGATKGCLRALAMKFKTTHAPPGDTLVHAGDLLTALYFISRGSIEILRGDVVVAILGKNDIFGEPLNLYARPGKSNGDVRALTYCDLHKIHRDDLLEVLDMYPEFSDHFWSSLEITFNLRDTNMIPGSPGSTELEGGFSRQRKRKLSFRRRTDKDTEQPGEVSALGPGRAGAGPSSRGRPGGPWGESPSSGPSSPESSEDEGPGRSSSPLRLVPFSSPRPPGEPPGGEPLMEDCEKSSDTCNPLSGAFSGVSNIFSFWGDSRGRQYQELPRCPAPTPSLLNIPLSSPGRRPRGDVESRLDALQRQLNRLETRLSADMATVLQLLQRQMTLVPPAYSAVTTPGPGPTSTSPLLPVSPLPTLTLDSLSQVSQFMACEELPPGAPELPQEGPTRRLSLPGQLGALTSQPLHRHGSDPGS
For the compound `NS(=O)(=O)c1ccc(CCNC(=O)c2ccccc2F)cc1`, the “hERG current change (%, negative = inhibition) at 1uM” value stood at 4.79%. Take `O=C(Nc1ccnn1C1CCN(C/C=C/c2ccccc2)CC1)c1ccccc1Cl`: the “hERG current change (%, negative = inhibition) at 1uM” value was -92.1%. Regarding `Cc1cccc(NC(=O)C2CCN(S(=O)(=O)c3cccs3)CC2)n1`, the “hERG current change (%, negative = inhibition) at 1uM” value is given as 2.08%. With `CCCn1c(SCC(=O)N2CCN(C(=O)c3ccco3)CC2)nc2ccccc2c1=O`, the “hERG current change (%, negative = inhibition) at 1uM” value is recorded as -84.8%. To `CCCCN1C(Nc2ccccc2)=NC[C@@H]1Cc1ccccc1` belongs -44.2%.

For `CC(=O)Nc1ccc(CN2CCC(n3nccc3NC(=O)CCc3ccccc3)CC2)cc1`, the “hERG current change (%, negative = inhibition) at 1uM” value is on record as 11.7%.

As for `CCC(=O)Nc1ccc(Oc2ccc3c(c2)C(=O)N(c2ccc(O)cc2)C3=O)cc1`, the “hERG current change (%, negative = inhibition) at 1uM” value is 13.7%. The same measure for `O=C(NCCN=C1NS(=O)(=O)c2ccccc21)c1ccc2nccnc2c1`: 18.3%. The same measure for `COc1ccc(C(C)=O)cc1COC(=O)c1cnc(C)cn1`: 17.6%. As for `Br.c1ccc(C2CNCc3c2ccc2ccccc32)cc1` (stereo not drawn), the “hERG current change (%, negative = inhibition) at 1uM” value was found to be 1.84%. Regarding `Cc1nc(NC(=O)c2ccccc2)sc1C`, the “hERG current change (%, negative = inhibition) at 1uM” value is 16.6%. With `Cc1ccc(S(=O)(=O)NCc2ccc(C(=O)NCCCN3CCN(C)CC3)cc2)cc1`, the “hERG current change (%, negative = inhibition) at 1uM” value amounted to 13.4%. To `Cc1ccc(S(=O)(=O)N(C)c2ccc(C(=O)Nc3c(C)n(C)n(-c4ccccc4)c3=O)cc2)cc1` belongs 4.15%. The same measure for `CCN1CCN(c2oc(COc3ccc(-c4ccccc4)cc3)nc2C#N)CC1`: 10.1%; for `CC(=O)c1ccc(C(=O)NC2CC(C)(C)Cc3c2cnn3-c2ccccc2)cc1` (stereo not drawn): 5.88%; for `CCOc1ccc(C(=S)N2CCN(C)CC2)cc1`: -84.3%. The same measure for `CC(NC(=O)C(=O)NCCN1CCN(C(=O)c2ccccc2Br)CC1)c1ccccc1` (stereo not drawn): 9.08%; for `COC(=O)c1cccc(NC(=O)c2ccc(S(=O)(=O)N3CCN(C)CC3)cc2)c1`: 16.5%. Take `Cc1cccc(CN2CCN(CC(=O)NCCCN3CCCC3=O)C2=O)c1`: the “hERG current change (%, negative = inhibition) at 1uM” value stood at 11.8%.

Consider `COc1ccc2c(c1)c(C(=O)C(C)N1CCCCC1)c(C)n2C` (stereo not drawn), for which the “hERG current change (%, negative = inhibition) at 1uM” value was 16.9%. For the compound `CCN(CC(=O)NCc1cccnc1)S(=O)(=O)c1ccc(OC)cc1`, the “hERG current change (%, negative = inhibition) at 1uM” value turned out to be 0.0713%.

`COc1ccc(/C=C/CN2CCN(Cc3ccccc3)C(CCO)C2)cc1` (stereo not drawn): the “hERG current change (%, negative = inhibition) at 1uM” value came to -28.9%. `COc1ccc(C(=O)C2CCCN(Cc3cccn3-c3nccs3)C2)cc1OC` (stereo not drawn): the “hERG current change (%, negative = inhibition) at 1uM” value is on record as -90.2%. The same measure for `CSCCC(NC(=O)c1ccc(Cl)cc1)C(=O)OCC(=O)Nc1ccc(C#N)cc1` (stereo not drawn): -1.39%. To `N=c1c(C(=O)NCC2CCCO2)cc2c(=O)n3ccccc3nc2n1Cc1ccc(Cl)cc1` (stereo not drawn) belongs -81.9%; to `CCOCCCn1c(=NC(C)=O)c(C#N)cc2c(=O)n3ccccc3nc21`, 11.7%; to `CN(C)C/C=C(\c1ccc(Br)cc1)c1cccnc1.Cl.O`, -35.3%.

With `Cc1cc(Cl)ccc1NC(=O)CN1CCN(C(=O)c2ccco2)CC1`, the “hERG current change (%, negative = inhibition) at 1uM” value is -57.1%. To `Cc1ccc(NC(=O)/C(C#N)=C/c2ccc(C)s2)c(C)c1` belongs 14.2%. `O=C(Nc1ccc(-n2ccc(C(F)(F)F)n2)cc1)Nc1cccc(Cl)c1`: the “hERG current change (%, negative = inhibition) at 1uM” value is recorded as 11.3%. To `Cc1ccc(C(O)CN2C3=NCCCN3c3ccccc32)cc1.Cl` (stereo not drawn) belongs -51.4%; to `CCOC(=O)C1CCN(CC(O)COCc2ccccc2)CC1.O=C(O)C(=O)O` (stereo not drawn), 3.28%. The same measure for `O=C1NC(=O)C(CCc2ccncc2)(CCc2ccncc2)C(=O)N1CCc1ccc(F)cc1`: -77.1%; for `Br.COC(=O)CN1C2=NCCCN2c2ccccc21`: -3.47%. To `COc1ccc(OC)c(-n2c(CN3CCC(C(N)=O)CC3)nc3ccccc3c2=O)c1` belongs 7.22%; to `O=c1c2cc(NC(=S)NCCN3CCCCCC3)ccc2nc2n1CCCCC2`, 7.57%. With `OCCC1CN(Cc2cccc3nonc23)CCN1Cc1ccsc1` (stereo not drawn), the “hERG current change (%, negative = inhibition) at 1uM” value was found to be -15.7%. Consider `CCOC(=O)N1CCc2c(sc(NC(=O)CN3CCOCC3)c2C(=O)Nc2ccccc2)C1`, for which the “hERG current change (%, negative = inhibition) at 1uM” value is -31.9%. To `CCCCC(C(=O)O)C(C)CC(=O)Nc1cccc(C(=O)O)c1` (stereo not drawn) belongs 3.02%. To `Cc1ccc(-n2c(SCC(=O)NC3CCCCC3)nc3c(c2=O)SCC3)cc1` belongs 9.81%; to `O=C(COc1ccccc1)Nc1c(C(=O)N2CCC(N3CCCCC3)CC2)oc2ccccc12`, -9.1%. The same measure for `CCCN1C2CCCC1CC(NC(=S)Nc1cc(C)ccc1C)C2` (stereo not drawn): 8.55%.
